# Data as given in ChEMBL document CHEMBL3988442, “University of Dundee, Small-Polar-MMV Screening Library” (2021).
# Values joined by “and” are separate entries in the source; they are usually repeats but may differ in a detail not shown here. Identical values can stand only once. For part of these data: Results with a measured potency or affinity are listed apart.
# Experiments:
# Design in all cases: scale not given: direction of the effect not stated beside the values
# [1] = molecular target: Protein translocase subunit SecA (Escherichia coli (strain K12)) (UniProt P10408); test: Assay to Identify E. coli SecA ATPase Inhibitors; format: functional; settings: 30 µM
# [2] = molecular target: T1, Ubiquitin-activating enzyme e1, putative (Leishmania donovani (strain BPK282A1)) (UniProt E9BSI1); test: Leishmania donovani Ubiquitin Activating Enzyme (LdE1); format: functional; settings: 30 µM
# T1 sequence (whole entry): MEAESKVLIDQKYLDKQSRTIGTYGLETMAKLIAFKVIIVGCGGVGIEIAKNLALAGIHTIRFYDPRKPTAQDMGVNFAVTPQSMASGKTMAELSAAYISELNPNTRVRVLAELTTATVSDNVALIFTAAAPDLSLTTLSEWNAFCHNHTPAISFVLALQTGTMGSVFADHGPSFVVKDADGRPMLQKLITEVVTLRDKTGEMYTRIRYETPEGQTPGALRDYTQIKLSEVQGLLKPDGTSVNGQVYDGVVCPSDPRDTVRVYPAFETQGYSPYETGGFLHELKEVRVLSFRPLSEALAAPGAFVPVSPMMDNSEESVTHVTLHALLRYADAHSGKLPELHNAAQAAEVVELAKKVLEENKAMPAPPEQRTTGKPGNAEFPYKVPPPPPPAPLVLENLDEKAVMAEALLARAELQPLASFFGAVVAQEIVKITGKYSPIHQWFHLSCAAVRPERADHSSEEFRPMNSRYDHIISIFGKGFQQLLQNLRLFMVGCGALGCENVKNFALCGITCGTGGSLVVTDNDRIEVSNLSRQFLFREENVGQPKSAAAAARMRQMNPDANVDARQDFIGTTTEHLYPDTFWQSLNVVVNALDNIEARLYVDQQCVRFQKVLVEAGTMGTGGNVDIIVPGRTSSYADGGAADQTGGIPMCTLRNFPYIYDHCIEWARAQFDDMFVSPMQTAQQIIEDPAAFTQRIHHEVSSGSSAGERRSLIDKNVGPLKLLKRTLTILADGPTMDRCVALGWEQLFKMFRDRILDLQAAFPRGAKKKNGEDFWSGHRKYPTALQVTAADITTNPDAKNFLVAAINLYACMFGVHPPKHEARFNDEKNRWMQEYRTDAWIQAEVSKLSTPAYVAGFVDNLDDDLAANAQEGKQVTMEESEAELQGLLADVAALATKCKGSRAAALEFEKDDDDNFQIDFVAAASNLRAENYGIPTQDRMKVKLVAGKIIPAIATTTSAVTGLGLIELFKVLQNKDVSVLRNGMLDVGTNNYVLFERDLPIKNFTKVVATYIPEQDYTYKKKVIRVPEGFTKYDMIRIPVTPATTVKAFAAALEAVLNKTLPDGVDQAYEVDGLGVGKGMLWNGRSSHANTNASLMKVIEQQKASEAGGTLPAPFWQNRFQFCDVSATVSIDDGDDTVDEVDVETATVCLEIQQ
# [3] = molecular target: AMP-activated protein kinase, AMPK (Homo sapiens) (UniProt P54646+O43741+P54619+Q9UGJ0+Q9Y478+Q13131+Q9UGI9); test: AMP-dependent Kinase enzyme assay. An in vitro enzyme assay that detects ADP turnover that is directly proportional to AMPK activity. This uses naive AMPK that is activated during the assay with MK-8722; format: functional; settings: 30 µM
# [4] = molecular target: Sialic acid-binding Ig-like lectin 9 (Homo sapiens) (UniProt Q9Y336); test: Hs-Siglec9 ALPHAscreen SOP 20170721; settings: 10 µM
# Trypanosoma cruzi = test: Trypanosoma cruzi phosphomannomutase and mannose-1-phosphate guanylyltransferase assay; format: functional; settings: 10 µM
# [5] = molecular target: T2, Arginase-2, mitochondrial (Homo sapiens) (UniProt P78540); test: in vitro enzyme assay to detect the production of urea directly proportional to the activity of Arginase II; format: functional; settings: 33.3 µM; also: in the data most compounds retested in dose-response had high values
# T2 sequence (whole entry): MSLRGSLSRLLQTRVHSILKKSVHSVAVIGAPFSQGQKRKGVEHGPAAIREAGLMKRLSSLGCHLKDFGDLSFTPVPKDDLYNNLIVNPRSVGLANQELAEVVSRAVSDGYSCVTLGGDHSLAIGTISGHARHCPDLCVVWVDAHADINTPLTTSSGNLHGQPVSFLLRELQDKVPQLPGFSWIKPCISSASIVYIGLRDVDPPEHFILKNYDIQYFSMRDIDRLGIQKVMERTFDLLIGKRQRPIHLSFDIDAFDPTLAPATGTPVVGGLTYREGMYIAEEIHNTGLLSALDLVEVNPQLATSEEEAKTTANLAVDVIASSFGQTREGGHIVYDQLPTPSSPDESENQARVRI
# [6] = molecular target: T3, Proteasome subunit beta (Trypanosoma cruzi) (UniProt O96673); test: Trypanosoma cruzi proteasome chymotrypsin-like activity (TcProtChymo) assay.; also: in the data most compounds retested in dose-response had high values; format: functional; settings: 9.37 µM
# T3 sequence (whole entry): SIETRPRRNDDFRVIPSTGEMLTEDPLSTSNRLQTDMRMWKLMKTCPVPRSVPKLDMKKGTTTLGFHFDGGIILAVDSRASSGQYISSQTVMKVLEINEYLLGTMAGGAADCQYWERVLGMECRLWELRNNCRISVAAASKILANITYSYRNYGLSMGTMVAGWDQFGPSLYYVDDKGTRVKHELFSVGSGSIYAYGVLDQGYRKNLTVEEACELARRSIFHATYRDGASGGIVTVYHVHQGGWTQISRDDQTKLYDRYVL
# N/A = test: Trypanosoma cruzi proteasome luciferase counter-screen; format: functional; settings: 9.37 µM
# Homo sapiens = organism: Homo sapiens; test: To identify inhibition of the IFN signalling (Jak-Stat) pathway via expression of an eGFP reporter gene under the control of an IFN-stimulated response element (ISRE) containing MxA promoter.; format: functional; settings: 30 µM
# [7] = molecular target: T4, Tyrosyl-tRNA synthetase, putative (Trypanosoma cruzi (strain CL Brener)) (UniProt Q4DSP6); test: Trypanosoma cruzi tyrosyl tRNA synthetase (TcYRS) _High Tyrosine SOP; format: functional; settings: 30 µM; also: in the data most compounds retested in dose-response had high values
# T4 sequence (whole entry): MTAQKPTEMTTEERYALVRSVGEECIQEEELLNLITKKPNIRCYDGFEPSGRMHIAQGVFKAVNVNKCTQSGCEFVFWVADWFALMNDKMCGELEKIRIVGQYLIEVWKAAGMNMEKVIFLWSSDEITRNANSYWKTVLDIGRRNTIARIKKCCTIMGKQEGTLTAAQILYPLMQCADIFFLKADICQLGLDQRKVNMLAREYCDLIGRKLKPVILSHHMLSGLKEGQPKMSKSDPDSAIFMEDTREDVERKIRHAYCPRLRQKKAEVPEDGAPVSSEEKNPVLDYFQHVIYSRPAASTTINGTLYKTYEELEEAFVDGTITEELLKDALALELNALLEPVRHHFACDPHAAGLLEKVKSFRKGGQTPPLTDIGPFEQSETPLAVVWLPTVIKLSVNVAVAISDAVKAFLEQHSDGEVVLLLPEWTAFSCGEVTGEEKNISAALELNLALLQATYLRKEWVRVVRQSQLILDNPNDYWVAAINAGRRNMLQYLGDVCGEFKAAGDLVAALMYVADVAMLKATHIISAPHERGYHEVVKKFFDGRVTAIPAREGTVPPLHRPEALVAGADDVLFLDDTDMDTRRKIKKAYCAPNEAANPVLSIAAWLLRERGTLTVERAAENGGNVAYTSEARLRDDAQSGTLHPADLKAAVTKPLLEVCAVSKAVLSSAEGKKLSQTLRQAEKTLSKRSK
# [8] = molecular target: T4, Tyrosyl-tRNA synthetase, putative (Trypanosoma cruzi (strain CL Brener)); test: Trypanosoma cruzi tyrosyl tRNA synthetase (TcYRS) SOP; format: functional; settings: 30 µM
# [9] = molecular target: Chromo domain-containing protein 1 (Saccharomyces cerevisiae (strain ATCC 204508 / S288c) (Baker's yeast)) (UniProt P32657); test: ScCHD-1 Enzyme Inhibition Assay; format: functional; settings: 30 µM; also: in the data most compounds retested in dose-response had high values
# Sequence of Chromo domain-containing protein 1 (Saccharomyces cerevisiae (strain ATCC 204508 / S288c) (Baker's yeast)) (P32657 whole entry, the tested form may be a part): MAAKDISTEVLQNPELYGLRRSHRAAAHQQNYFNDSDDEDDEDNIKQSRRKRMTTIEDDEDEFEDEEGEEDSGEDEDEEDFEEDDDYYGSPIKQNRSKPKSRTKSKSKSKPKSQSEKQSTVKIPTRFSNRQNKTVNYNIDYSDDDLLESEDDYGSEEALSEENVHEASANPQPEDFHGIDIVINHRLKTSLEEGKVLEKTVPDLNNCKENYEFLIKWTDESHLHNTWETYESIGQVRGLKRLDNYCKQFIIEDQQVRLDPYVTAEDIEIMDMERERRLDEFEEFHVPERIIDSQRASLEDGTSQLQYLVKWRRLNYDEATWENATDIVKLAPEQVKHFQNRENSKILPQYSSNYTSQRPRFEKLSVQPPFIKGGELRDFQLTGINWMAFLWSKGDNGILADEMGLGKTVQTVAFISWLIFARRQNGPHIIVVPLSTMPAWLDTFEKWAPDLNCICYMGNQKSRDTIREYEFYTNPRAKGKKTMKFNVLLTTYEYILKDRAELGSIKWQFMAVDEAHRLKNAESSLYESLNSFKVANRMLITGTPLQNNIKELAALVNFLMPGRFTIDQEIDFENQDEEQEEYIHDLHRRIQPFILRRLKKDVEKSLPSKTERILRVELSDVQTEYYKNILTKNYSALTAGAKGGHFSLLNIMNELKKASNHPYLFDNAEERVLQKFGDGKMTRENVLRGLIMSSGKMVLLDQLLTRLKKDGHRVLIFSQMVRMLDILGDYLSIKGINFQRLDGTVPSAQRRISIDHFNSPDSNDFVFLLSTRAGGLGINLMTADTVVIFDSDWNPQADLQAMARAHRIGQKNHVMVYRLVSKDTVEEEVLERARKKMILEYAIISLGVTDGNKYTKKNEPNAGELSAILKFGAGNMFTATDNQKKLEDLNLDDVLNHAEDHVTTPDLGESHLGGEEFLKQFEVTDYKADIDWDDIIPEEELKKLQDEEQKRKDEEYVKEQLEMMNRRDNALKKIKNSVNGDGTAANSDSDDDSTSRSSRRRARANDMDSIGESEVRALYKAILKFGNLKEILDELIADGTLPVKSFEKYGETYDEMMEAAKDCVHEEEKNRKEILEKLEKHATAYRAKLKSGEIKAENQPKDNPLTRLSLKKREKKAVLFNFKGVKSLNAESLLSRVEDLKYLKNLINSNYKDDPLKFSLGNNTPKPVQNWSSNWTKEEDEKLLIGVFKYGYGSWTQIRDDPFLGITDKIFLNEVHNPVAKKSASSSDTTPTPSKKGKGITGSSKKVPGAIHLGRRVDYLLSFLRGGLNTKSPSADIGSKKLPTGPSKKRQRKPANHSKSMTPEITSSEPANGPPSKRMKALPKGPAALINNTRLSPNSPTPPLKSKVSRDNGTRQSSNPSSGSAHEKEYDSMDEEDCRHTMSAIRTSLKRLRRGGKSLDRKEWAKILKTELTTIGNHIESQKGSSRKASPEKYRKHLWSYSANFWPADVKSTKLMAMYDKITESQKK
# Sequence of Protein translocase subunit SecA (Escherichia coli (strain K12)) (P10408 whole entry): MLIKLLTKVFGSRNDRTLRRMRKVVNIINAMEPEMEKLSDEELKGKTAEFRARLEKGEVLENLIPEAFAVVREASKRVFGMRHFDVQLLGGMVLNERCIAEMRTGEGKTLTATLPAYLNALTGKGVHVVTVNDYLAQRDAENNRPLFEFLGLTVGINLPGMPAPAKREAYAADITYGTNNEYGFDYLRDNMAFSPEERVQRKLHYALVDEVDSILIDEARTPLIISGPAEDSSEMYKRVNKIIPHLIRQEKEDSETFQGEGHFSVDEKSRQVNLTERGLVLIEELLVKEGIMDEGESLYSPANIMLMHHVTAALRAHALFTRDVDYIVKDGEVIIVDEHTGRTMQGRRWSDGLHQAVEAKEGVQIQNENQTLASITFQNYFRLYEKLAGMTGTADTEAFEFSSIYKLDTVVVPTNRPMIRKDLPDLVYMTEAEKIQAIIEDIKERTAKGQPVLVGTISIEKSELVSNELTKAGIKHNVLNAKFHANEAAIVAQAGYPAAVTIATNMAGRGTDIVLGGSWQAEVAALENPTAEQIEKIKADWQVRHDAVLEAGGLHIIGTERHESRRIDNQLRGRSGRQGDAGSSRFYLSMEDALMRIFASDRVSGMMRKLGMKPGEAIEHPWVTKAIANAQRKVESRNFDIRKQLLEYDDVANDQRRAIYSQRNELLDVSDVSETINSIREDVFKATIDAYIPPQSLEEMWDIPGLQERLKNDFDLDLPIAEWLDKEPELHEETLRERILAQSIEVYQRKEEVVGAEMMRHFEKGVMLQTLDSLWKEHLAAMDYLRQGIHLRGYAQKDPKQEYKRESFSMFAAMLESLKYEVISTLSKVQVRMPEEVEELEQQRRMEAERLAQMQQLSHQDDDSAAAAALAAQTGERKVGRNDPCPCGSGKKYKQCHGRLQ
# Sequence of Sialic acid-binding Ig-like lectin 9 (Homo sapiens) (Q9Y336 whole entry): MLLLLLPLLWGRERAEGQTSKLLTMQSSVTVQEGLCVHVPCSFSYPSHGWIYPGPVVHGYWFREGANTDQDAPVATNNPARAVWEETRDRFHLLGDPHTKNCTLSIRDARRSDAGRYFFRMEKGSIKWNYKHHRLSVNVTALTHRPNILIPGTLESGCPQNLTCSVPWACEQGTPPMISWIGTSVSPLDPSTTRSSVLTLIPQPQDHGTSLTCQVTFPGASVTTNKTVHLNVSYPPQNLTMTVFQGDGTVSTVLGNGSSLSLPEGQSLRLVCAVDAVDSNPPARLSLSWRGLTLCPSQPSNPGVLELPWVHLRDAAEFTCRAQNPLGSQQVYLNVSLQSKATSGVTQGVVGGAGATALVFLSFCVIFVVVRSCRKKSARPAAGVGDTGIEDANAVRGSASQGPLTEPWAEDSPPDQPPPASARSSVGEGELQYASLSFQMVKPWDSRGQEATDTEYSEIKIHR
Structure (SMILES),Percent Effect [1] [%],Percent Effect [2] [%],Percent Effect [3] [%],Percent Effect [4] [%],Percent Effect (Trypanosoma cruzi) [%],Percent Effect [5] [%],Percent Effect [6],Percent Effect (N/A),Percent Effect (Homo sapiens) [%],Percent Effect [7] [%],Percent Effect [8] [%],Percent Effect [9] [%]
CCCC(NC(=O)c1cc(C)n(C2CC2)c1C)c1nnn[nH]1 (stereo not given),-6.85,8,-2.47,18.2,6.13,11.5,41.1% and 40.1% and 33.4%,13.1% and 10.6%,14.1,8.2,11.1,-4.79
CN1CCCC1c1ccc(C(=O)N2CCc3ccccc3C2)s1 (stereo not given),-3.53,-16.2,2.64,-7.08,-3.81,-2.73,74.8% and 75.3% and 64.5%,44.8% and 43.9%,16.1,3.23,-3.7,7.75
Cc1cc(C(=O)N2CCC3(CCCN(CC4CC4)C3=O)C2)c(C)n1C (stereo not given),-5.53,5.48,-5.43,6.36,0.794,-4.39,49.3% and 56.6% and 47.8%,11% and 8.3%,10.3,20.8,28.4,-1.72
CCc1nc(COc2ccc(OCc3cnn(C)c3)cc2)no1,-3.52,13.5,-5.93,21.3,3.86,4.29,50.7% (2×) and 48.5%,32% and 28.2%,23.4,3.7,19.5,-9.15
CN(C(=O)Cc1ccc(NC(=O)NC2CCC2)cc1)c1ccccc1,-9.26,5.26,-0.53,9.14,4.58,0,41.9% and 43.6% and 48.1%,15.8% and 14.9%,9.37,4.25,15.6,-19
CC(C)c1cc2c(O)nc(CSCC(=O)O)nc2s1,-4.64,6.67,7.73,3.74,3.93,-2.99,70.5% and 64.5% and 63.5%,32% and 29.1%,1.31,4.23,10.3,-9.79
COc1cccc(-c2nc(C)c(C(=O)N[C@@H](C)C(=O)O)s2)c1,-0.174,12,-0.167,-2.7,-2.36,-12.5,77.2% and 81.5% and 84.7%,56.5% and 53.9%,5.55,9.52,12.8,-7.59
O=C(N[C@@H]1CN(Cc2ccsc2)[C@@H]2CCCO[C@@H]21)C1CC1,-8.12,18.7,-4.7,2.36,-0.193,-57.9,37.3% and 23.2% and 22.2%,7.24% and 10.5%,-2.14,4.17,17.5,-7.56
Cc1cnn(CC2CN(c3cnc4ccccc4n3)CCO2)c1 (stereo not given),-8.32,15.2,2.77,14.7,12,-4.56,38.1% and 39.2% and 44.7%,20.3% and 14.5%,14.6,4.43,21.5,-12.5
c1cc(OCc2ccc3c(c2)OCCO3)ccc1CNC1CC1,5.92,0,13.6,-13.3,-7.3,-5.92,91.2% and 90% and 88.4%,63.7% and 65.3%,23,-2.13,5.2,-5.94
Cc1nc(CN2CCOC(CNc3cccnn3)C2)oc1C (stereo not given),-1.3,0,-22.1,-5.8,0.283,28.9,30.6% and 26.7% and 36.4%,11.3% and 10.2%,11.3,2.46,-8.64,-0.197
CNC(=O)c1cnc(/C=C/c2ccc(OC)c(O)c2)s1,-3.24,5.41,32.5,-3.93,-5.27,2.08,31.5% and 31.2% and 35.7%,10.7% and 15.6%,16.4,3.96,6.1,-1.59
COc1cccc(-c2nc(C)c(C(=O)NC(CO)CCSC)s2)c1 (stereo not given),-3.43,1.33,7.43,6.12,-2.36,-11.4,30.1% and 33.3% and 30.7%,26.5% and 29.5%,15.6,4.23,7.69,-7.42
CCOc1ncccc1NC(=O)c1cc2c(s1)CCC2,1.48,9.72,8.31,7.26,2.82,-6.18,22.1% and 36.7% and 23%,13.8% and 15.3%,9.51,4.21,10.3,63.8
Cc1nc(CN2CCCC(N(C)Cc3cscn3)C2)no1 (stereo not given),-5.04,5.2,-1.86,-3.2,7.54,-6.11,40.2% and 44.8% and 59.4%,16.1% and 22%,17.1,3.81,11.8,-17.6
CC(C)c1n[nH]c(C(=O)Nc2ccncc2)c1Br,-1.59,7.59,60,0.333,-3.31,4.18,97% and 96.6% and 95.9%,81.8% and 83.2%,58.2,4.43,8.86,-3.82
COc1cc(/C=C/c2ncc(C(=O)O)s2)cc(Cl)c1O,3.12,13.9,50.5,-3.01,0.923,4.95,99.9% and 99% and 99.8%,92.6% and 91.5%,-2.51,4.17,15.2,-33.3
CNC(=O)N1CC[C@@H]2CN(Cc3cccnc3)S(=O)(=O)[C@@H]2CC1,-2.59,8.11,4.84,-4.72,1.27,0.319,11.4% and 31.6% and 11.9%,5.24% and 4.76%,-15.6,0,15.4,0.163
Cc1cc(C2CCCN(C(=O)c3c(C)noc3C)C2)n[nH]1 (stereo not given),-3.57,2.63,9.83,9.23,0.292,-20.1,16.6% and 37.9% and 18.8%,18% and 16.2%,-5.01,7.45,7.79,-1.42
O=C(Nc1ccccn1)C1CC(=O)N(Cc2ccccn2)C1 (stereo not given),-2.05,15.8,1.82,8.62,-4.97,2.37,26.3% and 37.5% and 33.2%,28% and 30%,-8.07,3.19,7.79,-4
